Results taken from PubChem BioAssay (EPA / NIEHS).
Results filed as inconclusive are left out. Calls of active or inactive are those of the source. The calls were made as follows: active = hit-call score of the fitted dose curve at least 0.9, where 1 is the maximum; inconclusive = response in the unintended direction; inactive = score below 0.9.

What was measured:
[1] = TOX21_p53_BLA_p2_viability: Viability Assessment in the Tox21 HCT-116 p53 Agonism Beta-lactamase Assay, Phase 2 (AID 2283591);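 also: compound exposure lasted 16 h at 37 °C; actives lower the ATP signal meaning cytotoxicity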
In short: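 Cytotoxicity readout: CellTiter-Glo ATP luminescence, 30 min at room temperature, after the beta-lactamase read. Cells were HCT116 exposed 16 h at 37C to compounds pin-transferred at 217-fold dilution from DMSO stocks.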

[2] = TOX21_p53_BLA_p3_viability: Viability Assessment in the Tox21 HCT-116 p53 Agonism Beta-lactamase Assay, Phase 3 (AID 2283593);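 also: cells exposed to compound for 16 h before reading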
In short: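 Cellular ATP was quantified by CellTiter-Glo luminescence, read after 30 min at room temperature. Beforehand, HCT116 cells (4000/well) received compound 5 h post-seeding, 217-fold diluted from DMSO, then incubated 16 h at 37C.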

[3] = TOX21_p53_BLA_p4_viability: Viability Assessment in the Tox21 HCT-116 p53 Agonism Beta-lactamase Assay, Phase 4 (AID 2283597);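 also: hits lower the luminescence signal meaning cytotoxicity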
In short: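 Cells plated, 5 h pre-incubation; DMSO compounds pinned (217-fold dilution); 16 h, 37C/5% CO2; CCF4-AM 2 h RT; CellTiter-Glo 30 min RT; luminescence read.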

[4] = molecular target: Cellular tumor antigen p53 (Homo sapiens) (UniProt P04637); assay: TOX21_p53_BLA_p5_ratio: Tox21 HCT-116 p53 Agonism Beta-lactamase Assay, Ratio, Phase 5 (AID 2283599)
Chain of Cellular tumor antigen p53 (Homo sapiens) (P04637 whole entry, looked up): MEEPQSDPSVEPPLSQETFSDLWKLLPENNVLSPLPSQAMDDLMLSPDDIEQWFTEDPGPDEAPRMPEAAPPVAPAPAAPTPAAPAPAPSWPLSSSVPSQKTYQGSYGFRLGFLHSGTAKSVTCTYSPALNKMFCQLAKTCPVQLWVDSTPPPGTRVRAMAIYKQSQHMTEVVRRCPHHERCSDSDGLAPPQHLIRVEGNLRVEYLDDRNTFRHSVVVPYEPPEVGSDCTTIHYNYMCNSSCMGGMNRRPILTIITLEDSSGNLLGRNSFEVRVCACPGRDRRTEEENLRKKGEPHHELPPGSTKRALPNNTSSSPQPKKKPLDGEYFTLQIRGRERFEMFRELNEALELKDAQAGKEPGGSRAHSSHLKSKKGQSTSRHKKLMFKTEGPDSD
In short: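 Beta-lactamase reporter ratio (blue 460 nm over green 530 nm, 405 nm excitation) after 2 h CCF4-AM loading, in HCT-116 cells exposed 16 h at 37 C to compounds pinned at 217-fold dilution. Increases relative to DMSO baseline scored.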

[5] = TOX21_p53_BLA_p5_viability: Viability Assessment in the Tox21 HCT-116 p53 Agonism Beta-lactamase Assay, Phase 5 (AID 2283600)
In short: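 4000 cells/well; 5 h pre-incubation; DMSO compounds pin-transferred, 217-fold dilution; 16 h, 37C/5% CO2; CCF4-AM 2 h RT; CellTiter-Glo 30 min RT; luminescence.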

[6] = molecular target: Cellular tumor antigen p53 (Homo sapiens) (UniProt P04637); assay: TOX21_p53_BLA_p4_ratio: Tox21 HCT-116 p53 Agonism Beta-lactamase Assay, Ratio, Phase 4 (AID 2283601)
In short: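 Signal is the blue/green (460nm/530nm) ratio of cleaved versus uncleaved CCF4-AM substrate, read after 2 h substrate loading. Cells were HCT116 carrying the p53-responsive beta-lactamase reporter, dosed 16 h at 37C, 5% CO2; CellTiter-Glo measured in parallel.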

Measured: AC50

O=C(CCl)C(Cl)Cl
active: [3] 6.25 µM | [4] 29 µM | [6] 26.1 µM
inactive: all other assays above
